Test results reported in PubChem BioAssay.
Active and inactive are the calls of the source.

Tests used:
[1] = system: Plasmodium falciparum Sir2 (PF13_0152, Sir2A); test: Plasmodium falciparum Sir2A binding compounds – biochemical, small-molecule microarray, 635 nm fluorescence, primary screen (AID 1098); settings: fluorescence 635 nm, higher = more signal;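 also: score merges spot fluorescence intensity with its signal-to-noise ratio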
[2] = probe aDKK1 binding to arrayed compounds – biochemical, biotinylated probe, 635/667 nm fluorescence, primary screen (AID 1099); settings: small-molecule microarray, higher = more signal;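 also: score merges 667nm spot fluorescence with signal to noise across triplicate slides; reference of the scale not given here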
[3] = probe aCHRDL2 binding to arrayed compounds – biochemical, biotinylated probe, 635/667 nm fluorescence, primary screen (AID 1100); settings: small-molecule microarray, higher = more signal
[4] = change in splice reporter luminescence, either direction, cell-based, HEK293, spliceosome inhibition project, primary screen (AID 1101); settings: HEK293 splicing luciferase reporter, 24 h, higher = more signal, called active from +8 up or from −8 down;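 also: HEK293 cells carrying a splicing-competent luciferase reporter gene; test concentration not given here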
[5] = target: Fibroblast growth factor 10 (Homo sapiens) (UniProt O15520); test: compounds binding fibroblast growth factor 10 – biochemical, small-molecule microarray, 635 nm fluorescence, primary screen (AID 1102); settings: FGF10 binding, fluorescence 635 nm, higher = more signal
[6] = system: glycogen synthase kinase-3 (GSK3A per assay name; protocol says GSK3B); test: compounds binding glycogen synthase kinase-3 – biochemical, small-molecule microarray, 635 nm fluorescence, GSK3A, primary screen (AID 1103); settings: fluorescence 635 nm, higher = more signal; also: the record names both GSK3A and GSK3B
[7] = target: Epidermal growth factor receptor (Homo sapiens) (UniProt P00533); test: compounds binding epidermal growth factor receptor – biochemical, small-molecule microarray, 635 nm fluorescence, primary screen (AID 1104); settings: EGFR binding, higher = more signal;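 also: score merges 667 nm emission intensity with spot signal to noise over triplicate slides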
[8] = target: Follistatin-related protein 3 (Homo sapiens) (UniProt O95633); test: compounds binding follistatin-related protein 3 – biochemical, small-molecule microarray, 635 nm fluorescence, primary screen (AID 1105); settings: FSTL3 binding, higher = more signal;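 also: score merges emission near 667 nm and signal to noise per printed spot across three slides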
[9] = target: Dickkopf-related protein 1 (Homo sapiens) (UniProt O94907); test: small molecules binding DKK1 protein – biochemical, small-molecule microarray, 635 nm fluorescence scan, primary screen (AID 1106); settings: higher = more signal;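 also: score merges emission near 667 nm with signal to noise over three replicate slides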
[10] = system: Inhibin beta A chain (activin A); test: small molecules binding activin A – biochemical, small-molecule microarray, 635 nm fluorescence scan, primary screen (AID 1107); settings: INHBA, higher = more signal;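 also: mouse activin A protein probed at 4.33 µg/mL on printed slides; score merges bound-protein fluorescence near 667 nm with spot signal-to-noise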

Sequence of Fibroblast growth factor 10 (Homo sapiens) (O15520 whole entry, looked up): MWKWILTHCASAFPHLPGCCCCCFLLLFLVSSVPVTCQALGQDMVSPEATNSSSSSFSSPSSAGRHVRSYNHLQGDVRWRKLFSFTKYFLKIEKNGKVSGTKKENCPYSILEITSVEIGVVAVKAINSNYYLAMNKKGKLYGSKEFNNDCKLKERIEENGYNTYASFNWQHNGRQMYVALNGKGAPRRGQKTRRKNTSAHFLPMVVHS
Sequence of Epidermal growth factor receptor (Homo sapiens) (P00533 whole entry, looked up): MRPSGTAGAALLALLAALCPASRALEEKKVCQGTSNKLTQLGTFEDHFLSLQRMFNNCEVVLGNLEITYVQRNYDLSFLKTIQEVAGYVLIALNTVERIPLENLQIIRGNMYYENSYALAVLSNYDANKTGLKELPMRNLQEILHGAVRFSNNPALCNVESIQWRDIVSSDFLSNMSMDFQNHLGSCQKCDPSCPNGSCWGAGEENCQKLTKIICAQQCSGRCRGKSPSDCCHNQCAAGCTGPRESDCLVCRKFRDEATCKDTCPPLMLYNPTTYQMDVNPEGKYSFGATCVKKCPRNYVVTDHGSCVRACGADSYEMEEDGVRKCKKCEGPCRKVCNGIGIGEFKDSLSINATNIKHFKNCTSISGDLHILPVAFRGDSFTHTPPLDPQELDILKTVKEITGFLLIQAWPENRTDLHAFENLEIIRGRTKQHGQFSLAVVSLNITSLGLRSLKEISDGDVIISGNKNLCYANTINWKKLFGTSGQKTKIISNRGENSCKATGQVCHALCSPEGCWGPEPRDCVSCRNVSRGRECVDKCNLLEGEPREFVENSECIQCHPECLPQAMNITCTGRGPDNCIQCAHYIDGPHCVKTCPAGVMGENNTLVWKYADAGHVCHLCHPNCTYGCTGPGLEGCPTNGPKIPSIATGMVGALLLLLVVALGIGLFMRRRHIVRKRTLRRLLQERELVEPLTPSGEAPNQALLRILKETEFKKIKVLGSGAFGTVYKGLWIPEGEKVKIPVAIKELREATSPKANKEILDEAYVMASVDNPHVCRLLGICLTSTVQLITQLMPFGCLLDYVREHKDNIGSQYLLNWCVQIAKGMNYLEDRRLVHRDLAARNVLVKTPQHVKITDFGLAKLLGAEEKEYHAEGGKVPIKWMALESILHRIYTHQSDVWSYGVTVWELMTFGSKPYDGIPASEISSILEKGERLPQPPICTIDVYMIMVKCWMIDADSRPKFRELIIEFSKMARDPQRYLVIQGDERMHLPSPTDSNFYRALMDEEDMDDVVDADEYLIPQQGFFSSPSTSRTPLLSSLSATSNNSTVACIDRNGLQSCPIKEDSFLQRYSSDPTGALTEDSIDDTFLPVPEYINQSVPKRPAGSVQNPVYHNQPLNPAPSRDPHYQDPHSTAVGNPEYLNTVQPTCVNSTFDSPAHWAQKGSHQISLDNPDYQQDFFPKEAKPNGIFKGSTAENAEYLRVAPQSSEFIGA
Sequence of Dickkopf-related protein 1 (Homo sapiens) (O94907 whole entry, looked up): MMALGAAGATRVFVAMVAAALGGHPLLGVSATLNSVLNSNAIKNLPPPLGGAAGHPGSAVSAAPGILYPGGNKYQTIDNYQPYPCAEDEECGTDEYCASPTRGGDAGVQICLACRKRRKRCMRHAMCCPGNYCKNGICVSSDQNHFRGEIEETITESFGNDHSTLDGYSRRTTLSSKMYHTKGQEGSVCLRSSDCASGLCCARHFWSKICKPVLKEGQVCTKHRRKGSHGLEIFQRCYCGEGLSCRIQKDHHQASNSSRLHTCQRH
Sequence of Follistatin-related protein 3 (Homo sapiens) (O95633 whole entry, looked up): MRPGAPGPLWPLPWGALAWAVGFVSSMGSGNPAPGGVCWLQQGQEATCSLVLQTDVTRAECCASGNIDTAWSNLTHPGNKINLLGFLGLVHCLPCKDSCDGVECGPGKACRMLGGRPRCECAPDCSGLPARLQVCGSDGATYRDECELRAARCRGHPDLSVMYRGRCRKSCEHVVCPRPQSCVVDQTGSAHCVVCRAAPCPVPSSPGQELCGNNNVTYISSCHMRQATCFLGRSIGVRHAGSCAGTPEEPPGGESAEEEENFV

Compound	composite z-score [1]	composite z-score [2]	composite z-score [3]	z-score [4]	composite z-score [5]	composite z-score [6]	composite z-score [7]	composite z-score [8]	composite z-score [9]	composite z-score [10]
C=C(COC)/C(=C/C[C@@H](OC(C)=O)c1ccccc1OCCO)c1cnc2ccccc2c1	1.24	-0.151	-0.112	0.617 (inactive)	1.39	0.344	0.26	1.44	0.336	1.78
COC(=O)[C@@]1(Cc2ccccc2)[C@H]2c3cc(C(=O)N(C)C)n(CCO)c3C[C@H]2CN1C(=O)c1ccccc1	0.621	1.25	1.21	0.395 (inactive)	0.909	0.594	-0.745	-0.181	-0.994	-0.206
[N-]=[N+]=Nc1ccccc1C[C@@]1(C(=O)NCC(O)CO)N=C(c2ccc(OCCCO)cc2)O[C@@H]1c1ccccc1 (stereo not given in full)	0.973	0.262	0.9	-0.0949 (inactive)	-0.134	0.119	-1.16	-0.932	-1.17	0.0121
CCCCC(O)C1C=CC2C(=O)N(c3ccccc3)C(=O)C2N1Nc1ccccc1 (stereo not given)	0.664	0.696	0.91	0.759 (inactive)	0.564	-0.501	-0.633	-0.293	-0.699	1.16
NC(=O)NCC#Cc1ccc2c(c1)[C@]1(C(=O)N2)[C@H](c2ccc(OCCO)cc2)N2[C@H](c3ccccc3)[C@H](c3ccccc3)OC(=O)[C@H]2[C@@H]1C(=O)NC[C@H](O)c1ccccc1	1.24	0.0619	0.909	0.199 (inactive)	0.131	-0.708	-0.256	-0.216	-0.229	0.902
Cc1ccc(S[C@]2(C(=O)NC(C)C)CC(=O)N(C3CCCCC3)[C@@H]2c2ccc(CO)cc2I)cc1	1.16	0.763	0.547	-0.504 (inactive)	0.612	0.621	-0.242	1.19	0.205	0.0441
O=C(NC1CC1)[C@@H]1c2ccccc2C(=O)N(Cc2ccc(OC(F)(F)F)cc2)[C@H]1c1ccc(CO)cc1	0.572	-0.082	0.111	-0.599 (inactive)	0.567	-0.589	0.0972	0.301	0.864	0.301
COc1ccc([Si](C)(C)[C@@H]2[C@@H](CC(=O)N(CCO)Cc3ccccc3)O[C@]3(C(=O)N(Cc4ccc(I)cc4)c4ccccc43)[C@H]2C)cc1	0.625	0.346	0.351	-2.35 (inactive)	1.1	0.301	1.03	1.37	1.2	1.58
CC(C)(C)N1CC=CC23O[C@@H]4/C=C\CCCOC(=O)C4[C@H]2C(=O)N(CCCCCO)[C@@H]3C1=O (stereo not given in full)	1.58	-0.3	0.149	-0.464 (inactive)	-0.943	-0.581	-1.43	-1.63	-0.473	-1.11
C[N+](C)(C)CCCCNC(=O)[C@H]1C[C@H]2C(=O)N[C@@H](Cc3ccccc3)C(=O)N2[C@H]1c1cccc(OCCO)c1	1.59	0.104	-0.17	-0.161 (inactive)	1.44	1.13	0.899	1.48	2.04	0.748
CCOC(=O)C[C@H]1[C@H](OC(=O)c2ccccc2-c2ccccc2)[C@@H](NC(=O)C2CCCCC2)c2cc(OCCCO)ccc2N1C(=O)c1ccc2ccccc2n1	0.486	-0.0483	-0.334	0.0681 (inactive)	0.679	0.452	0.27	0.845	0.483	-0.286
CCCc1cc2c(n1CCc1ccc(Cl)cc1)C(C)C1CN(C(=O)c3ccccc3)C(C)(C(=O)OC)C21 (stereo not given)	0.462	1.64	1.59	3.17 (inactive)	0.464	-0.014	-0.403	0.252	-1.92	1.24
COC(=O)[C@@]1(Cc2ccc(F)cc2)[C@H]2c3cc(C(=O)N(C)C)n(CCc4ccc(O)c(O)c4)c3C[C@H]2CN1C(=O)c1ccccc1	0.681	0.52	0.828	0.692 (inactive)	0.842	-0.292	-0.147	-0.439	-0.372	0.239
COCCn1c(C(=O)N(C)C)cc2c1C[C@H]1CN(C(=O)c3ccccc3)[C@@](Cc3ccc(OC)cc3)(C(=O)OC)[C@@H]21	0.816	0.785	1.34	-0.346 (inactive)	0.26	0.22	0.0351	0.324	-0.745	1.21
CC(C)OC(=O)CC(=O)CC(O)c1cccc([N+](=O)[O-])c1 (stereo not given)	0.784	0.645	0.851	-2.86 (inactive)	0.366	0.814	-0.113	0.753	-0.229	0.916
COc1ccc(CCNC(=O)[C@@H]2c3ccccc3C(=O)N(Cc3ccccc3OC)[C@H]2c2ccc(CO)cc2)cc1	1.1	-0.381	0.508	0.295 (inactive)	0.454	0.931	0.0744	0.172	0.0163	0.414

Compound	composite z-score [1]	composite z-score [2]	composite z-score [3]	z-score [4]	composite z-score [5]	composite z-score [6]	composite z-score [7]	composite z-score [8]	composite z-score [9]	composite z-score [10]
CC[C@@H]1C=C(C(=O)O)[C@H](c2ccc(OC)cc2)N1S(=O)(=O)c1ccc(C)cc1	1.05	-0.0814	0.118	0.603 (inactive)	-0.0657	-1.06	-0.675	0.0479	-0.188	0.615
COC(=O)[C@@]1(Cc2ccccc2)[C@H]2c3cc(C(=O)N(C)C)n(CCSC(=N)N)c3C[C@H]2CN1C(=O)c1ccccc1	1.16	0.743	1	0.61 (inactive)	-0.315	-0.102	-0.649	-0.406	-1.49	1.01
C[C@]1(C(=O)O)c2ccccc2C(=O)N(Cc2cc(F)cc(C(F)(F)F)c2)[C@H]1c1ccc(CO)cc1	1.64	-0.0944	0.249	0.395 (inactive)	0.139	-0.429	0.213	0.0304	-0.336	0.561
COc1cc(CO)cc(I)c1O[C@H]1C=C(C(=O)NCCO)C[C@@H](NC2CCCCCC2)[C@@H]1O	0.515	-0.168	-0.675	-0.51 (inactive)	1.38	1.16	0.44	1.29	0.772	0.0403
CC(C)NC(=O)[C@@H]1c2ccccc2C(=O)N(Cc2ccccc2C(F)(F)F)[C@H]1c1ccc(CO)cc1	1.68	1.35	0.218	0.438 (inactive)	0.697	-0.295	-0.08	0.147	-0.393	-0.349
COCCOC(=O)N1C(=O)[C@@]2(c3cc(C#CCCO)ccc31)[C@H](c1ccccc1OCCO)N1[C@H](c3ccccc3)[C@H](c3ccccc3)OC(=O)[C@H]1[C@@H]2C(N)=O	1.3	-0.154	0.0318	-1.51 (inactive)	1.19	1.21	0.312	1.05	0.433	-0.0938
COCCOC(=O)N1C(=O)[C@@]2(c3ccccc31)[C@H](C(=O)N1CCN(c3ncccn3)CC1)[C@H]1C(=O)O[C@H](c3ccccc3)[C@H](c3ccccc3)N1[C@@H]2c1ccccc1OCCO	1.33	-0.0994	-0.41	-1.05 (inactive)	1.17	1.31	0.575	1.15	0.778	0.888
C=CCC(OC(C)=O)[C@@H]1[C@@H](N(Cc2cc3ccccc3o2)C(=O)c2cccc3ccccc23)c2cc(OCCCO)ccc2N1C(=O)c1ccc2ccccc2n1 (stereo not given in full)	-0.408	0.749	0.317	-0.73 (inactive)	0.169	0.0025	0.3	-0.0659	0.121	1.1
COC(=O)[C@@]1(Cc2ccc(OC)cc2)[C@H]2c3cc(C(=O)N(C)C)[nH]c3C[C@H]2CN1C(=O)c1ccccc1	1.03	0.416	0.564	0.569 (inactive)	1.12	-0.54	-0.144	-0.273	-0.465	0.0999
CC(C)(C)N1CC=CC23O[C@@H]4C=CCOC(=O)[C@@H]4[C@H]2C(=O)N(CCO)[C@@H]3C1=O (stereo not given in full)	1.75	-0.243	0.375	-0.273 (inactive)	-1.05	-1.14	-0.687	-0.955	-1.44	-0.545
C=CCOC(=O)[C@H]1[C@@H]2C(=O)O[C@@H](c3ccccc3)[C@@H](c3ccccc3)N2[C@@H](c2ccc(OCCOC(=O)[C@H]3C[C@H]4C(=O)N[C@@H](CC(C)C)C(=O)N4[C@H]3c3ccc(O)cc3)cc2)[C@]12C(=O)Nc1ccccc12	1.58	0.0955	0.202	0.119 (inactive)	1.47	1.34	1.41	1.4	1.54	0.509
COC(=O)[C@@]1(Cc2ccccc2)[C@H]2c3cc(C(=O)N4CCCC4)n(Cc4ccc(OC)c(OC)c4)c3C[C@H]2CN1C(=O)c1ccccc1	0.491	1.14	1.2	-2.9 (inactive)	0.971	1.06	0.122	0.985	-0.823	0.763
COC(=O)[C@@]1(Cc2ccc(OC)cc2)[C@H]2c3cc(C(=O)N4CCCC4)n(Cc4ccc(Cl)c(C(F)(F)F)c4)c3C[C@H]2CN1C(=O)c1ccccc1	1.38	1.62	1.23	-0.75 (inactive)	0.927	1.27	-0.02	1.36	-0.428	0.822
O=C1O[C@@H](c2ccccc2)[C@@H](c2ccccc2)N2[C@@H](c3ccc(OCCO)cc3)[C@]3(C(=O)Nc4ccc(C#CCCO)cc43)[C@@H](C(=O)O)[C@H]12	1.81	0.416	1.17	0.362 (inactive)	1.41	0.746	0.702	0.988	0.151	1.34
COc1ccc([Si](C)(C)[C@H]2[C@H](CCO)O[C@@]3(C(=O)N(Cc4ccc(NC(=O)[C@H](C)O)cc4)c4ccccc43)[C@@H]2C)cc1	0.931	0.162	0.193	-2.32 (inactive)	1.14	1.07	0.161	0.0961	0.156	0.531
[N-]=[N+]=NCc1ccccc1[C@@H]1OC(c2ccc(OCCCO)cc2)=N[C@]1(Cc1ccccc1N=[N+]=[N-])C(=O)NCC(O)CO (stereo not given in full)	1.29	1.28	0.98	1.25 (inactive)	0.846	0.898	0.0004	0.418	0.0477	1.22
